Assay results from PubChem BioAssay AID1159580 (chemical genetic matrix, 2015).
In all, about 5,500 compounds went through this assay and about 2,000 (36%) were called active. Not shown: some 18% with an inconclusive outcome. Rule as the data show it: active = normalized growth mostly below about 0.91 (no sharp cut-off); inconclusive = no clear call, values can overlap the other calls; inactive = mostly above about 0.92. Some of the results follow.

Test: chemical genetic growth profiling, strain panel (AID 1159580);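 also: tested at 20 µM; growth read once vehicle control cultures reached saturation at 30 °C; 1 = growth at the plate median or of vehicle wells; lower values mean less growth of the strain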
Settings: S. cerevisiae deletion strains, growth OD

Measured: normalized growth

Cc1c(Nc2ncccc2C(=O)O)cccc1C(F)(F)F
inactive: locus YAL021C, strain ccr4, hits give low values 0.937 | locus YAL026C, strain drs2, hits give low values 0.979 | locus YAL030W, strain snc1, hits give low values 0.981 | locus YBL061C, strain skt5, hits give low values 0.981 | locus YBR009C, strain hhf1, hits give low values 0.967 | locus YBR023C, strain chs3, hits give low values 0.99 | locus YBR171W, strain sec66, hits give low values 0.969 | locus YBR231C, strain swc5, hits give low values 1.01 | locus YBR279W, strain paf1, hits give low values 0.987 | locus YCL011C, strain gbp2, hits give low values 0.979 | locus YCL016C, strain dcc1, hits give low values 0.975 | locus YCL069W, strain vba3, hits give low values 0.985 | locus YCR088W, strain abp1, hits give low values 0.979 | locus YDL005C, strain med2, hits give low values 0.986 | locus YDL040C, strain nat1, hits give low values 0.981 | locus YDR001C, strain nth1, hits give low values 0.964 | locus YDR069C, strain doa4, hits give low values 0.966 | locus YDR137W, strain rgp1, hits give low values 0.979 | locus YDR159W, strain sac3, hits give low values 0.999 | locus YDR195W, strain ref2 0.955 | locus YDR297W, strain sur2, hits give low values 0.996 | locus YDR334W, strain swr1, hits give low values 0.961 | locus YDR335W, strain msn5, hits give low values 0.983 | locus YDR392W, strain spt3, hits give low values 1 | locus YEL003W, strain gim4, hits give low values 0.974 | locus YEL037C, strain rad23, hits give low values 0.989 | locus YEL061C, strain CIN8 (second series), hits give low values 0.981 | locus YER015W, strain faa2, hits give low values 0.988 | locus YER016W, strain bim1, hits give low values 0.978 | locus YER111C, strain swi4, hits give low values 0.963 | locus YER155C, strain BEM2 (second series), hits give low values 1.01 | locus YFR010W, strain ubp6, hits give low values 0.978 | locus YGL167C, strain pmr1, hits give low values 0.952 | locus YGL173C, strain kem1, hits give low values 0.984 | locus YGL227W, strain vid30, hits give low values 0.978 | locus YGL240W, strain doc1, hits give low values 1.02 | locus YGL253W, strain hxk2, hits give low values 0.968 | locus YHR013C, strain ard1, hits give low values 0.958 | locus YHR027C, strain rpn1, hits give low values 0.971 | locus YHR030C, strain SLT2, hits give low values 0.947 | locus YHR079C, strain IRE1, hits give low values 0.974 | locus YHR142W, strain chs7, hits give low values 0.96 | locus YJL092W, strain hpr5, hits give low values 0.961 | locus YJL095W, strain BCK1 (second series), hits give low values 0.983 | locus YJL095W, strain BCK1, hits give low values 0.989 | locus YJL115W, strain asf1, hits give low values 0.958 | locus YJL129C, strain trk1, hits give low values 0.955 | locus YJL154C, strain vps35, hits give low values 0.972 | locus YJL164C, strain tpk1, hits give low values 0.97 | locus YJL166W, strain qcr8, hits give low values 0.994 | locus YJL187C, strain SWE1, hits give low values 0.992 | locus YJR066W, strain TOR1, hits give low values 0.928 | locus YKL160W, strain elf1, hits give low values 0.967 | locus YKR026C, strain gcn3, hits give low values 0.972 | locus YKR091W, strain srl3, hits give low values 0.97 | locus YLL001W, strain dnm1, hits give low values 0.981 | locus YLL026W, hits give low values 0.978 | locus YLL041C, strain sdh2, hits give low values 0.953 | locus YLR027C, strain aat2, hits give low values 0.993 | locus YLR113W, strain HOG1, hits give low values 0.991 | locus YLR221C, strain rsa3, hits give low values 0.997 | locus YLR258W, strain gsy2, hits give low values 0.969 | locus YLR262C, strain YPT6 (second series), hits give low values 1.02 | locus YLR320W, strain mms22, hits give low values 1.01 | locus YLR342W, strain FKS1, hits give low values 0.988 | locus YLR357W, strain rsc2, hits give low values 0.952 | locus YLR370C, strain arc18, hits give low values 0.963 | locus YLR384C, strain iki3, hits give low values 1 | locus YML120C, strain ndi1, hits give low values 0.974 | locus YMR058W, strain fet3, hits give low values 0.972 | locus YMR125W, strain sto1, hits give low values 0.945 | locus YMR129W, hits give low values 0.972 | locus YMR205C, strain PFK2, hits give low values 0.977 | locus YMR231W, strain pep5, hits give low values 0.983 | locus YNL071W, strain lat1, hits give low values 0.981 | locus YNL183C, strain NPR1, hits give low values 0.954 | locus YNL209W, strain ssb2, hits give low values 0.983 | locus YNL248C, strain rpa49, hits give low values 0.996 | locus YNL322C, strain KRE1 (second series), hits give low values 0.97 | locus YNR049C, strain mso1, hits give low values 0.962 | locus YOR001W, strain rrp6, hits give low values 0.983 | locus YOR070C, strain gyp1, hits give low values 0.989 | locus YOR080W, strain dia2, hits give low values 0.979 | locus YOR083W, strain WHI5, hits give low values 0.98 | locus YOR106W, strain vam3, hits give low values 0.957 | locus YOR231W, strain MKK1, hits give low values 0.982 | locus YOR265W, strain rbl2, hits give low values 0.968 | locus YOR270C, strain vph1, hits give low values 0.983 | locus YOR290C, strain snf2, hits give low values 0.943 | locus YPL051W, strain arl3, hits give low values 1.01 | locus YPL078C, strain atp4, hits give low values 0.951 | locus YPL106C, strain sse1, hits give low values 0.982 | locus YPL240C, strain hsp82, hits give low values 0.98 | locus YPL256C, strain CLN2, hits give low values 0.951
